Compound activity from PubChem BioAssay.
TIM10 inh – growth inhibitors of isogenic TIM10 control yeast, primary screen, counter-screen for tim10-1 yeast inhibitor project, luminescence, uHTS; inhibition, % at 10 µM; S. cerevisiae TIM10 strain growth, BacTiter-Glo luminescence, 24 h; 1.4% of 330,000 active;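 active = inhibition of 40% or more at the single tested concentration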;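 note: wild-type TIM10 isogenic control strain grown at permissive 25 °C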
tim10-1 inh – growth inhibitors of tim10-1 mutant yeast, primary screen, luminescence, uHTS; AID 463190, 2010; S. cerevisiae tim10-1 ts strain growth, BacTiter-Glo, 24 h; 2.2% of 330,000 active; inhibition, % at 20 µM;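 active = inhibition of at least 40%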;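 note: mutant grown at 25 °C; 0% = DMSO wells with yeast and 100% = wells holding no yeast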
Mdm2-MdmX inh – inhibitors of human Mdm2-MdmX association, primary screen, cell-based, luminescence, split luciferase, SaOS-2, uHTS; SaOS-2 split-luciferase Mdm2/MdmX complementation; inhibition, % at 8 µM; 3% of 330,000 active; AID 485346, 2010;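 active = inhibition of at least 50% at 8 µM in the primary screen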
Target sequence (O15151 whole entry, looked up): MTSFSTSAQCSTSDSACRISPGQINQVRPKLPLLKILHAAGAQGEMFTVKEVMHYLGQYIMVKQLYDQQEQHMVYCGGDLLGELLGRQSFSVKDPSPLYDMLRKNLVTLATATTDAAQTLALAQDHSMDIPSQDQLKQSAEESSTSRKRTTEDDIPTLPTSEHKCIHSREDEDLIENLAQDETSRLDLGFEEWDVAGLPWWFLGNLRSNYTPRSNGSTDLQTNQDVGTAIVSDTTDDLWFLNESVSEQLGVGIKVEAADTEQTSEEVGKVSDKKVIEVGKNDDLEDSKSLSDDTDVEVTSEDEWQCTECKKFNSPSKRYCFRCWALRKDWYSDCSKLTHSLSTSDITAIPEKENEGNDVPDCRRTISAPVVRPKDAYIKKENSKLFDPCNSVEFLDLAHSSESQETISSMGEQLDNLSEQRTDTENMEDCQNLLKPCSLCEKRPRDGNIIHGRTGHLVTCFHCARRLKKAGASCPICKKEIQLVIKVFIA
Target sequence (Q00987 whole entry, looked up): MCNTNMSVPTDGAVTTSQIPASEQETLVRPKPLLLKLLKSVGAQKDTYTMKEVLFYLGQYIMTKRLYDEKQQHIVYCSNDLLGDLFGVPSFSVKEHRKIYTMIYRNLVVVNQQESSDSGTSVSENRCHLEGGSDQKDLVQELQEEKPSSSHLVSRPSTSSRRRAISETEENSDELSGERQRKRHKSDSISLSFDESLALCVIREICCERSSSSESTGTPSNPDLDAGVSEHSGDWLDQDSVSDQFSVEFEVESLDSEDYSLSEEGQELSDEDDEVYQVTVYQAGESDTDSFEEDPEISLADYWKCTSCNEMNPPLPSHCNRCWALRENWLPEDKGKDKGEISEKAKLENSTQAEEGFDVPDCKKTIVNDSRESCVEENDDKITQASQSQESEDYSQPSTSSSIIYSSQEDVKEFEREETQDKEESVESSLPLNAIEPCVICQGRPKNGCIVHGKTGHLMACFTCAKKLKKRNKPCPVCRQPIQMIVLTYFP
MPTP inh – mitochondrial permeability transition pore inhibitors, primary screen, biochemical, isolated mouse mitochondria, absorbance | inhibition, % at 10 µM | 1.4% of 360,000 active | Ca2+ swelling absorbance, 30 min;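 active = inhibition of 50% or more, scaled per plate between neutral and stimulator controls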;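 note: 0% = DMSO wells given calcium and 100% = 1 mM EGTA wells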
tim23-1 inh – growth inhibitors of tim23-1 mutant yeast, primary screen, luminescence, uHTS | S. cerevisiae tim23-1 growth, BacTiter-Glo luminescence, 24 h | inhibition, % at 20 µM | 1.3% of 330,000 active | AID 463212, 2010;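 active = growth inhibition of the mutant yeast at or above 50%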;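 note: temperature-sensitive mutant grown at 25 °C; plate controls were DMSO-treated mutant yeast for no effect and medium wells lacking yeast for full effect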
Mdm2 MdmX conf – Mdm2-MdmX complex disruptors, retested hits, confirmation, luminescence, single concentration; shares compounds with Mdm2-MdmX inh; Mdm2-MdmX binding, luminescent assay; inhibition, % at 8 µM; 55% of 10,000 active; AID 489028, 2010; in the data active = inhibition above about 40%
FLuc counter – full-length luciferase signal inhibition, confirmation, counter-screen for Mdm2/MdmX interaction inhibitor project, cell-based, single concentration, SaOS-2; shares compounds with Mdm2-MdmX inh; SaOS-2 full-length luciferase counterscreen, luminescence; inhibition, % at 8 µM; 77% of 6,200 active;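 active = mean inhibition at 8 µM reaching about 37%, which flags the compound as non-specific, limit read from the data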;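 note: p53-null SaOS-2 cells with luciferase driven by a doxycycline-inducible promoter; compound on cells about two nights before reading with doxycycline added after day one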
* marks the source's active call; other numbers are inactive results; . = no result given. Shown are actives, neighbours in structure and some others; about 6.3% of the full set was active somewhere.

SMILES	TIM10 inh	tim10-1 inh	Mdm2-MdmX inh	MPTP inh	tim23-1 inh	Mdm2 MdmX conf	others
C=CC[C@@H](CC(=O)N[C@@H](CO)Cc1ccccc1)C(=O)N[C@H](COC(=O)[C@@H](CC=C)Cc1ccc(F)cc1)Cc1ccccc1	2.3	1.4	52.7*	-1.0	2.2	35.5	FLuc counter=55.0*
O=S1(=O)CC(N2CCN(c3ccccn3)CC2)CN1C1CCCCC1 (centres undefined)	.	.	.	0.6	.	.
CCOc1ccc2nc(SC3CC(=O)N(c4ccc(OC)cc4)C3=O)sc2c1 (centres undefined)	13.6	14.2	65.6*	4.8	19.1	-27.7
CCOC(=O)C1(Nc2nccs2)Sc2ccccc2NC1=O (centres undefined)	7.9	20.2	56.7*	0.6	16.3	62.0*	FLuc counter=58.0*
O=C(NN1C(=O)/C(=C/c2ccc(O)cc2)SC1=S)c1ccccc1O	-1.3	8.1	3.0	3.2	13.9	.
CN(C)c1ccc(Sc2nnc(NC(=O)Nc3ccc(Cl)cc3Cl)s2)cc1	3.9	-4.6	79.3*	20.9	-2.3	1.1
COc1cccc(CNC(=O)c2ccc(F)c(S(=O)(=O)N3CCCCC3)c2)c1	.	.	.	1.7	.	.
Cc1c(C(=O)Nc2ccncc2)oc2ccccc12	19.5	11.3	-49.1	9.8	-350.0	.
O=C(CCSCCC(=O)NN=Cc1ccccc1O)NN=Cc1ccccc1O	.	.	.	2.7	.	.
C=CC(=O)Nc1cccc(Oc2cc(Cl)nc3[nH]ccc23)c1	9.5	-3.2	80.4*	0.2	24.1	71.7*	FLuc counter=42.4*
COc1cccc(-n2c(SCC(=O)N3CCOCC3)nc3c([nH]c4ccccc43)c2=O)c1	-12.4	-6.8	64.6*	1.5	-6.6	13.2
C=CCN=C1NN=C(c2cc(C)n(CCOC)c2C)CS1	4.5	15.2	85.8*	0.7	-11.5	89.5*	FLuc counter=31.0
Cc1ccc(CN2CCC(c3cc(-c4ccc(Cl)cc4)n[nH]3)CC2)cc1	-169.1	-253.9	64.0*	4.3	-180.8	36.1	FLuc counter=74.0*
CCN1CCN(CCNC(=O)C2CCN(Cc3nc(-c4ccc(Cl)cc4)oc3C)CC2)CC1	-10.7	-28.9	99.2*	.	-26.9	52.7*	FLuc counter=37.4*
CNc1cc(-c2cnn(CC(C)C)c2)ncn1	.	.	.	-0.1	.	.
COc1cccc(N2CCN(C(=O)c3[nH]c(C)c(C(C)=O)c3C)CC2)c1	-0.5	16.8	53.8*	8.3	16.5	68.2*	FLuc counter=41.8*
Cc1cnc(NC(=O)C2CC(=O)N(c3cccc(Cl)c3)C2)s1 (centres undefined)	8.8	0.5	93.3*	0.6	19.0	89.0*	FLuc counter=82.4*
COc1cc(C(=O)NC(=S)Nc2ccccc2N2CCOCC2)cc(OC)c1OC	28.5	38.0	19.0	0.7	17.1	.
COc1ccc(-c2ccc(C(=O)Nc3ccc(OC)nc3)c3occc23)c(C)c1	.	.	.	-0.6	.	.
COc1ccc(NC(=O)COC(=O)CCC2CCCCC2)cc1	-6.8	-8.8	20.9	-1.0	12.7	.
O=C(NC1CCCc2ccccc21)C1CCN(S(=O)(=O)c2ccccc2F)CC1 (centres undefined)	11.2	14.1	34.0	1.5	13.9	.
COC(=O)c1cnn2c3c(c(C)nc12)CCCC3	10.8	21.0	3.6	-0.8	9.7	.
COc1ncc(-c2ccc(N3C(c4ccc([N+](=O)[O-])cc4)=Cc4ccccc4C3CC(C)=O)cc2)cn1 (centres undefined)	.	.	.	0.5	.	.
C[C@H](CO)N1C[C@H](C)[C@@H](CN(C)C(=O)Nc2ccc(C(F)(F)F)cc2)Oc2ccc(NC(=O)Nc3ccc(C(F)(F)F)cc3)cc2C1=O	-0.6	-6.5	64.6*	-1.0	2.2	-21.1
CCOC(=O)c1cc2c(c(CCO)n1)[C@H](CCO)N(S(=O)C(C)(C)C)C2 (some centres undefined)	.	.	.	1.3	.	.
SMILES	TIM10 inh	tim10-1 inh	Mdm2-MdmX inh	MPTP inh	tim23-1 inh	Mdm2 MdmX conf	others
CCC(=O)N1c2ccccc2C(N(C(C)=O)c2ccccc2)CC1C (centres undefined)	6.1	19.4	54.2*	0.2	16.3	24.2
COc1ccc2nc(N/C(N)=N/C(=S)Nc3ccc(C)c(C)c3)nc(C)c2c1	-2.9	20.4	55.9*	.	30.0	53.0*	FLuc counter=55.8*
CC(C)c1ccc(/C=N/NC(=O)CN(c2cccc(Cl)c2Cl)S(C)(=O)=O)cc1	8.5	-1.4	60.9*	1.9	9.6	6.2
CCOc1ccc2[nH]c3c(N4CCN(C(=O)c5ccco5)CC4)ncnc3c2c1	14.1	11.6	-5.3	-0.9	22.1	.
CC(C)C(=O)Nc1ccc(C(=O)N/N=C/c2cc(Br)cc(Br)c2O)cc1	7.8	12.7	66.2*	6.7	-3.7	22.3
COCCn1c(C23CC4CC(CC(C4)C2)C3)n[nH]c1=S	26.2	29.7	5.2	1.9	27.2	.
Cc1nc(Nc2ncc3c(n2)CC(C)(C)CC3=O)nc2ccccc12	.	.	.	1.9	.	.
Cc1ccc(C(C)C)c(OC/C(O)=C(\C#N)c2nc3ccccc3[nH]2)c1	-1.3	2.3	58.6*	16.4	-16.9	32.3
CCN(CCNC(=O)C1CCN(S(=O)(=O)c2c(C)noc2C)CC1)c1ccccc1	-8.0	1.0	11.6	-0.8	16.0	.
CCOc1ccccc1C1c2[nH]c3ccccc3c2C[C@H]2C(=O)N(C3CCN(Cc4ccccc4)CC3)CC(=O)N12 (some centres undefined)	-13.6	20.0	61.9*	-0.2	26.9	51.3*	FLuc counter=66.8*
